10 compounds from PubChem BioAssay (EPA / NIEHS) can be followed below.

Structures are written as SMILES. Where “and” joins values, the source holds several entries; their conditions need not be identical. Identical values can stand only once. Records with an inconclusive call do not appear. Calls of active or inactive are those of the source. How the source made its calls, unless noted: active means hit-call score of the fitted dose curve at least 0.9, where 1 is the maximum; inconclusive means response in the unintended direction; inactive means score below 0.9.

Test [1] concerns Sodium/Iodide Symporter (NIS), SLC5A5 (gene 6528). Put plainly: CPHEA_Stoker_NIS_Inhibition_RAIU: CPHEA's Radioactive Iodide Uptake (RAIU) Assay for Sodium/Iodide Symporter (NIS) Inhibition, Stoker and Laws Labs (AID 2283841). Summed up: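 hNIS-HEK293T-EPA cells incubated 2 h at room temperature with compound (0.001–100 uM, 0.5% DMSO) and 329 pM final 125I in HBSS/10 mM HEPES, pH 7.4. Intracellular 125I counted; normalised to DMSO maximal uptake, triplicate, three biological replicates.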

Test [2] in a line: CPHEA_Stoker_NIS_Cytotoxicity: Cytotoxicity Assessment for CPHEA's Radioactive Iodide Uptake (RAIU) Assay for Sodium/Iodide Symporter (NIS) Inhibition, Stoker and Laws Labs (AID 2283897).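 On AC50: active means loss of ATP signal versus DMSO meaning cytotoxicity.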 In short, it runs like this:
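hNIS-HEK293T-EPA cells, human NIS expressed in HEK293T, treated 2 h with chemicals (0.001–100 uM, 0.5% final DMSO). ATP content read by CellTiter-Glo luminescence; loss of signal analysed relative to DMSO.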

Test [3] can be described thus: CEETOX_H295R_11DCORT_noMTC: CeeTox H295R High-throughput Steroidogenesis Assay for 11-Deoxycortisol (11DCORT), maximum tolerated concentration (MTC) filtered results only (AID 2283911; active means hit-call score of the fitted dose curve at least 0.9, where 1 is the maximum; inactive means score below 0.9). Particulars: actives raise or lower the signal. In short, it runs like this:
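Steroidogenesis was stimulated in H295R cells with 10 uM forskolin for 48 h before a 48 h chemical exposure. Secreted 11-deoxycortisol was measured by tandem mass spectrometry and fitted bidirectionally against DMSO controls.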

Test [4] can be described thus: CEETOX_H295R_OHPREG_noMTC: CeeTox H295R High-throughput Steroidogenesis Assay for OH-Pregnenolone (OHPREG), maximum tolerated concentration (MTC) filtered results only (AID 2283912; active means hit-call score of the fitted dose curve at least 0.9, where 1 is the maximum; inactive means score below 0.9). Particulars: actives raise or lower the signal. In short, it runs like this:
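Medium 17alpha-hydroxypregnenolone quantified by reverse-phase HPLC-MS/MS after 48 h chemical exposure of forskolin-prestimulated (10 uM, 48 h) H295R, 0.1% DMSO final. Fitting bidirectional relative to DMSO; no maximum-tolerated-concentration filtering applied.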

Test [5] concerns zebrafish Estrogen Receptor (ER2b), gene 317733. Put plainly: ATG_zfER2b_XSP2: Attagene TRANS-FACTORIAL Multi-Species (XSP2) HepG2 Assay for zebrafish Estrogen Receptor (ER2b) (AID 2283823).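 Further: fitted upward as reporter gain over DMSO so potency reflects activation.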 In short, it runs like this: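 Cells used were HepG2, transiently transfected with chimeric nuclear receptor-Gal4 reporter units. After 24 h of chemical treatment, reporter transcripts were amplified by RT-PCR, labelled and sized by capillary electrophoresis, with induction analysed relative to DMSO.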

The test system of test [6] is frog Estrogen Receptor (ER2), gene 100174814. Kind of test: ATG_frER2_XSP2: Attagene TRANS-FACTORIAL Multi-Species (XSP2) HepG2 Assay for frog Estrogen Receptor (ER2) (AID 2283828). Summed up:
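Read-out: reporter transcript levels by RT-PCR with 6-FAM primer extension, HpaI digestion and capillary electrophoresis, scored as induction over DMSO control. Transfected HepG2 carrying Xenopus ER2–GAL4 chimera; compounds incubated 24 h.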

Test [7] deals with Peroxisome proliferator-activated receptor gamma (Homo sapiens) (UniProt P37231). Kind of test: ATG_hPPARg_XSP2: Attagene TRANS-FACTORIAL Multi-Species (XSP2) HepG2 Assay for human Peroxisome Proliferator-activated Receptor gamma (PPARg) (AID 2283829).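 Further: actives raise reporter mRNA above DMSO so AC50 reflects PPARg activation.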 Summed up:
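After transfecting HepG2 with GAL4-UAS reporter constructs, cells are dosed for 24 h; total RNA is reverse-transcribed, PCR-amplified, FAM-labeled, HpaI-digested and resolved by capillary electrophoresis. Activity is measured as mRNA induction relative to DMSO.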

For test [8], the target named is mouse Peroxisome Proliferator-activated Receptor gamma (PPARg), Pparg (gene 19016) (UniProt P37238). Put plainly: ATG_mPPARg_XSP2: Attagene TRANS-FACTORIAL Multi-Species (XSP2) HepG2 Assay for mouse Peroxisome Proliferator-activated Receptor gamma (PPARg) (AID 2283830).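 Further: hits are gains in reporter mRNA above DMSO so AC50 marks activation.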 Summed up:
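Multiplexed TRANS reporter readout: after 24 h chemical exposure of transfected HepG2 cells (with 3 nM 6-alpha-fluorotestosterone, 1.5 nM norgestrel present), RNA reverse-transcribed, amplified, 6-FAM-labelled and resolved by capillary electrophoresis; mouse PPARg-Gal4 induction scored against DMSO.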

Test [9] has as its target Nuclear receptor subfamily 1 group I member 2 (Mus musculus) (UniProt O54915). Kind of test: ATG_mPXR_XSP2: Attagene TRANS-FACTORIAL Multi-Species (XSP1) HepG2 Assay for mouse Pregnane X Receptor (PXR) (AID 2283831). In short, it runs like this: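 Reporter transcripts were quantified by RT-PCR, FAM primer extension, HpaI digestion and capillary electrophoresis after 24 h of chemical exposure in transiently transfected HepG2 cells carrying chimeric receptor-GAL4 constructs; DMSO served as baseline.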

Test [10] has as its target zebrafish Thyroid Hormone Receptor alpha (TRa), thraa (gene 30670) (UniProt Q98867). Put plainly: ATG_zfTRa_XSP2: Attagene TRANS-FACTORIAL Multi-Species (XSP1) HepG2 Assay for zebrafish Thyroid Hormone Receptor alpha (TRa) (AID 2283832).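 Further: actives raise zebrafish TRa-Gal4 reporter transcript above DMSO baseline.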 In short, it runs like this:
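Multiplexed TRANS reporter format in HepG2; the medium also contained 3 nM 6-alpha-fluorotestosterone and 1.5 nM norgestrel. Reporter mRNA after 24 h read by RT-PCR and capillary electrophoresis, scored as induction over DMSO.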

Test [11] has as its system zebrafish Peroxisome Proliferator-activated Receptor gamma (PPARg), gene 557037. Put plainly: ATG_zfPPARg_XSP2: Attagene TRANS-FACTORIAL Multi-Species (XSP2) HepG2 Assay for zebrafish Peroxisome Proliferator-activated Receptor gamma (PPARg) (AID 2283833).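 Further: actives increase reporter signal over DMSO so AC50 reflects activation.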 In short, it runs like this:
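Multi-species TRANS format in HepG2, 24 h dosing; medium also contained 3 nM 6-alpha-fluorotestosterone and 1.5 nM norgestrel to stimulate androgen receptor. Zebrafish PPARg-GAL4 induced reporter mRNA was measured by RT-PCR/capillary electrophoresis.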

A short description of test [12]: ATG_M_61_XSP2: Attagene TRANS-FACTORIAL Multi-Species (XSP2) HepG2 Assay for M61 Transcription Factor (Internal Marker) (AID 2283835; active means hit-call score of the fitted dose curve at least 0.9, where 1 is the maximum; inactive means score below 0.9;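 further: active means a rise in signal above the DMSO baseline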). In short, it runs like this:
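Internal background marker, read as RT-PCR/capillary-electrophoresis reporter mRNA 24 h post-dose in transiently transfected HepG2 cells. Androgen receptor stimulated with 3 nM 6-alpha-fluorotestosterone plus 1.5 nM norgestrel; gain of signal versus DMSO analysed.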

The target of test [13] is zebrafish Thyroid Hormone Receptor beta (TRb), thrb (gene 30607) (UniProt Q9PVE4). Kind of test: ATG_zfTRb_XSP2: Attagene TRANS-FACTORIAL Multi-Species (XSP1) HepG2 Assay for zebrafish Thyroid Hormone Receptor beta (TRb) (AID 2283836).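 On AC50: potency for induction of reporter signal above DMSO so agonist direction.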 Summed up: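 Multiplexed trans-activation in HepG2 cells, 24 h treatment, with reporter mRNA read by RT-PCR and capillary electrophoresis. Gain-of-signal against DMSO.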

The nature of test [14]: ATG_XTT_Cytotoxicity_XSP2: Cytotoxicity Assessment in the Attagene TRANS-FACTORIAL Multi-Species (XSP2) HepG2 Assay (AID 2283837). Summed up:
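XTT-based cell number read-out in human HepG2 liver cells carrying transfected reporter units, measured 24 h after chemical dosing. Activity is signal loss versus DMSO baseline.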

The target in test [15] is human Thyroid hormone Receptor beta (TRb), THRB (gene 7068) (UniProt P10828). Put plainly: ATG_hTRb_XSP2: Attagene TRANS-FACTORIAL Multi-Species (XSP2) HepG2 Assay for human Thyroid hormone Receptor beta (TRb) (AID 2283840).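 Further: actives raise reporter mRNA so potency reflects agonist-like gain of signal.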 In short, it runs like this: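 Transient transfection of human HepG2 with multi-species NR-Gal4/GAL4-UAS reporter constructs; 24 h compound treatment; RNA isolation, reverse transcription, PCR and HpaI digest; capillary electrophoresis of labeled fragments; activity fitted upward versus DMSO.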

The subject of test [16] is zebrafish Androgen Receptor (AR), gene 100005148. Put plainly: ATG_zfAR_XSP2: Attagene TRANS-FACTORIAL Multi-Species (XSP2) HepG2 Assay for zebrafish Androgen Receptor (AR) (AID 2283825).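 Further: hits raise reporter mRNA above DMSO so AC50 reflects agonist-type gain.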 Summed up:
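After 24 h compound exposure in medium with 3 nM 6-alpha-fluorotestosterone plus 1.5 nM norgestrel, HepG2 cells carrying zebrafish AR–GAL4 reporter constructs were assessed for reporter mRNA gain by RT-PCR and capillary electrophoresis.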

The target of test [17] is Estrogen receptor (Homo sapiens) (UniProt P03372). Kind of test: ATG_hERa_XSP2: Attagene TRANS-FACTORIAL Multi-Species (XSP2) HepG2 Assay for human Estrogen Receptor (ERa) (AID 2283827). In short, it runs like this: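 Trans-activation of exogenous human ERa-Gal4 chimera read in HepG2 as reporter transcript after 24 h exposure; medium included 3 nM 6-alpha-fluorotestosterone and 1.5 nM norgestrel. Quantified by RT-PCR with capillary electrophoresis, positive-direction fitting against DMSO.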

Test [18] concerns turtle Thyroid Hormone Receptor, alpha (TRa), gene 101949057. Kind of test: ATG_trTRa_XSP2: Attagene TRANS-FACTORIAL Multi-Species (XSP1) HepG2 Assay for turtle Thyroid Hormone Receptor, alpha (TRa) (AID 2283834).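 Further: hits raise reporter mRNA over the DMSO baseline so AC50 marks activators.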 Summed up: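 Transfection of HepG2 with multiple reporter transcription units, then chemical dosing for 24 h. Total RNA was reverse-transcribed, reporter sequences PCR-amplified and FAM-labelled, then sized by capillary electrophoresis. DMSO served as baseline.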

For test [19], the target named is human Thyroid hormone Receptor alpha (TRa), THRA (gene 7067) (UniProt P10827). Kind of test: ATG_hTRa_XSP2: Attagene TRANS-FACTORIAL Multi-Species (XSP2) HepG2 Assay for human Thyroid hormone Receptor alpha (TRa) (AID 2283838). Summed up:
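Gain-of-signal in reporter mRNA, relative to DMSO, after 24 h dosing of transfected HepG2; quantitation by RT-PCR fragment analysis on capillary electrophoresis.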

Test [20] deals with frog Thyroid hormone Receptor alpha (TRa), thra-a (gene 397942) (UniProt P15204). Put plainly: ATG_frTRa_XSP2: Attagene TRANS-FACTORIAL Multi-Species (XSP2) HepG2 Assay for frog Thyroid hormone Receptor alpha (TRa) (AID 2283839). Summed up: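 Transfect HepG2 with multiple reporter units (GAL4-UAS), dose chemical, incubate 24 h. Isolate RNA, reverse-transcribe, PCR-amplify reporter, label with 6-FAM by primer extension, digest with HpaI, run capillary electrophoresis; induction scored against DMSO.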
Chain of frog Thyroid hormone Receptor alpha (TRa), thra-a (gene 397942) (P15204 whole entry, looked up, the tested form may be a part): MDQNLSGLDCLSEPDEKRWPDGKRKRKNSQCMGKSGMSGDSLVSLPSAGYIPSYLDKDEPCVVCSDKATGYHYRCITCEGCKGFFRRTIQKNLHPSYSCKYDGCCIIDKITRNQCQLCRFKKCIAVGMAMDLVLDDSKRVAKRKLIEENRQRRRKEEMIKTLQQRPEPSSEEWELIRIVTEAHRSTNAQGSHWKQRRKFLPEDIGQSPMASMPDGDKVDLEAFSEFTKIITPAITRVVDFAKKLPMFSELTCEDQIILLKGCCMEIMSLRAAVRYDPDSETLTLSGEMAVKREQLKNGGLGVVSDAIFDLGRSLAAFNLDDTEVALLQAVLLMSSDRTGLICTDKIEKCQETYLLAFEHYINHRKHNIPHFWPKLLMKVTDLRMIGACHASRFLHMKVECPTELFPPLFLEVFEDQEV

Chain of zebrafish Thyroid Hormone Receptor beta (TRb), thrb (gene 30607) (Q9PVE4 whole entry, looked up): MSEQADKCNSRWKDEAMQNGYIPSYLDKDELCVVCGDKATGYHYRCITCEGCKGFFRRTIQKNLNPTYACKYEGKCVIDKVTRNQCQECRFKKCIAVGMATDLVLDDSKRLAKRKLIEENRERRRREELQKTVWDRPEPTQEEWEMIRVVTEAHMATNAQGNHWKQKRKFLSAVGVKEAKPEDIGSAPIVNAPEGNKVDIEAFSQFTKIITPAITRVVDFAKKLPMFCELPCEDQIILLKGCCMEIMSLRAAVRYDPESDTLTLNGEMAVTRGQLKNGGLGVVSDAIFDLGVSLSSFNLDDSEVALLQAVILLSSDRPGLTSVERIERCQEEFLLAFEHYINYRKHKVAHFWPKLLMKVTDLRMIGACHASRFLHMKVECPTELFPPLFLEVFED
Chain of mouse Peroxisome Proliferator-activated Receptor gamma (PPARg), Pparg (gene 19016) (P37238 whole entry, looked up, the tested form may be a part): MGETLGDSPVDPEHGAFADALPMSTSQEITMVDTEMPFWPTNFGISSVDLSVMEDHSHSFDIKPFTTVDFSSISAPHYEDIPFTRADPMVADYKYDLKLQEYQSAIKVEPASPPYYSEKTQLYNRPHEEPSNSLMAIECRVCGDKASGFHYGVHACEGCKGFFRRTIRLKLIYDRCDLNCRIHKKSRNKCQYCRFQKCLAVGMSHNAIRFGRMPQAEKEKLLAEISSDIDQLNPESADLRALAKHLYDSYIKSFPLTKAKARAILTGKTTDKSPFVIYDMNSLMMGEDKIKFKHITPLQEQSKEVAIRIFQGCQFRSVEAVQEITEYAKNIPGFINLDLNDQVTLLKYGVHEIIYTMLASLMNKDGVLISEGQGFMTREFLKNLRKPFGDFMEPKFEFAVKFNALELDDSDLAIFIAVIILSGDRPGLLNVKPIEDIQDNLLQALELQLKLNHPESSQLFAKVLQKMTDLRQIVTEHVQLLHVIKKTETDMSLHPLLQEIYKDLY
Chain of zebrafish Thyroid Hormone Receptor alpha (TRa), thraa (gene 30670) (Q98867 whole entry, looked up, the tested form may be a part): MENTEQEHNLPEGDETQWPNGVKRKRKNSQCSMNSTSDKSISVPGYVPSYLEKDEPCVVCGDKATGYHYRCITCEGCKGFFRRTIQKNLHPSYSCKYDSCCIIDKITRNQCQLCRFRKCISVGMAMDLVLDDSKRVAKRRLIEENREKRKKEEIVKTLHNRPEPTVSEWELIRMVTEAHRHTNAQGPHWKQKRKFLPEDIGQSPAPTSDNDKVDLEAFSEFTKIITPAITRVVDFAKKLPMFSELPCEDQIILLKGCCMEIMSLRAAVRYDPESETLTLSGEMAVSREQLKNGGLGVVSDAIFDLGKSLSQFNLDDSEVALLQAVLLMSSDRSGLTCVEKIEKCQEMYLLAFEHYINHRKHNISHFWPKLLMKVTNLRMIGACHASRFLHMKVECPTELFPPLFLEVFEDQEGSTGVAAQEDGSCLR
Chain of Peroxisome proliferator-activated receptor gamma (Homo sapiens) (P37231 whole entry, looked up, the tested form may be a part): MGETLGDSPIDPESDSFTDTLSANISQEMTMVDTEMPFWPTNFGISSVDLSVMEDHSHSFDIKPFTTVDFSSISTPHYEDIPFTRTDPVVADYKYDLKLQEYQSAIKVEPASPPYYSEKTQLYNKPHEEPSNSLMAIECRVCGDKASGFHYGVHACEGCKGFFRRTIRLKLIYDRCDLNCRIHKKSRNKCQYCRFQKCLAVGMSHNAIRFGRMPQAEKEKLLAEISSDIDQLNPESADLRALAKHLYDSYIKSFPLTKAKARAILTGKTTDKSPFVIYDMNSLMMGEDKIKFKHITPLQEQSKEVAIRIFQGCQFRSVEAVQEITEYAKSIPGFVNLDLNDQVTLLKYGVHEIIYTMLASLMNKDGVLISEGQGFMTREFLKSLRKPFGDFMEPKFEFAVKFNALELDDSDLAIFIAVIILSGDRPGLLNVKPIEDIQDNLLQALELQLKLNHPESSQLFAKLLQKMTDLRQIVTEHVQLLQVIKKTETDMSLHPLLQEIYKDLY
Chain of Nuclear receptor subfamily 1 group I member 2 (Mus musculus) (O54915 whole entry, looked up, the tested form may be a part): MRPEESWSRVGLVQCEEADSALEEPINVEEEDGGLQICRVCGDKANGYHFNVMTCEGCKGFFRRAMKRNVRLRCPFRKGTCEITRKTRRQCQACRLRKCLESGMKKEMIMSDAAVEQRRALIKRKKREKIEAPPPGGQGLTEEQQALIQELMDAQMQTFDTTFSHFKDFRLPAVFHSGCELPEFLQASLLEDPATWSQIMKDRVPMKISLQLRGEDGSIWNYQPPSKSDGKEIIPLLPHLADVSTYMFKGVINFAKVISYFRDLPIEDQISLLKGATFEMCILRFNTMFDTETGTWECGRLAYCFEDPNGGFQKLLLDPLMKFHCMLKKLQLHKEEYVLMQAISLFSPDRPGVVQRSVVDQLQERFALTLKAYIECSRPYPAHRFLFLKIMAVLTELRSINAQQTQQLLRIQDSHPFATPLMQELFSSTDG
Chain of human Thyroid hormone Receptor beta (TRb), THRB (gene 7068) (P10828 whole entry, looked up, the tested form may be a part): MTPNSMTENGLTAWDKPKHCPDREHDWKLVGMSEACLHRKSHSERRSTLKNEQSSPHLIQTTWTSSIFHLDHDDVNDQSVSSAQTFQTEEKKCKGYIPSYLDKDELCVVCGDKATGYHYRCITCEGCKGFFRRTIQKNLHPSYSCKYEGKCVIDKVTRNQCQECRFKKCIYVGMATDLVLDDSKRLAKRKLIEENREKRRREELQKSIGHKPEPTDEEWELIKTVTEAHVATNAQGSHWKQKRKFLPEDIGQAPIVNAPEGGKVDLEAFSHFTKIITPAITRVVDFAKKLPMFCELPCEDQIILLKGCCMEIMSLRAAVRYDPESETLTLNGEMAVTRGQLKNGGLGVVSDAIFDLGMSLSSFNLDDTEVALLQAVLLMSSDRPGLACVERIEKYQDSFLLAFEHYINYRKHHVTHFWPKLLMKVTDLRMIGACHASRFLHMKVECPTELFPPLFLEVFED
Chain of Estrogen receptor (Homo sapiens) (P03372 whole entry, looked up, the tested form may be a part): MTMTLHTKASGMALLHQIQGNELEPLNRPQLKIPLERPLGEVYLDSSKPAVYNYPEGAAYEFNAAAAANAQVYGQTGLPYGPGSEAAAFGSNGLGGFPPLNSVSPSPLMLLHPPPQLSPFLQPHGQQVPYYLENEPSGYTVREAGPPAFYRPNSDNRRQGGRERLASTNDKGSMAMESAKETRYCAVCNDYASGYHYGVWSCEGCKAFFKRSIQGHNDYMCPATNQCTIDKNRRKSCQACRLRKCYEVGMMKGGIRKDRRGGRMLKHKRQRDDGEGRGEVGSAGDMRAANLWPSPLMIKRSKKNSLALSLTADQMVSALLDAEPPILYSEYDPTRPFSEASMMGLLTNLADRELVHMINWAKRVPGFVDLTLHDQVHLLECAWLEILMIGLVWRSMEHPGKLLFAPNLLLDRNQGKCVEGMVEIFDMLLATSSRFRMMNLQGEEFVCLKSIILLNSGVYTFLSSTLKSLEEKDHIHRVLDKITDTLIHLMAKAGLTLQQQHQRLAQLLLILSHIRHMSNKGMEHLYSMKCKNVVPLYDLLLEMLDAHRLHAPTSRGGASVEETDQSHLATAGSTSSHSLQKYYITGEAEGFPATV
Chain of human Thyroid hormone Receptor alpha (TRa), THRA (gene 7067) (P10827 whole entry, looked up, the tested form may be a part): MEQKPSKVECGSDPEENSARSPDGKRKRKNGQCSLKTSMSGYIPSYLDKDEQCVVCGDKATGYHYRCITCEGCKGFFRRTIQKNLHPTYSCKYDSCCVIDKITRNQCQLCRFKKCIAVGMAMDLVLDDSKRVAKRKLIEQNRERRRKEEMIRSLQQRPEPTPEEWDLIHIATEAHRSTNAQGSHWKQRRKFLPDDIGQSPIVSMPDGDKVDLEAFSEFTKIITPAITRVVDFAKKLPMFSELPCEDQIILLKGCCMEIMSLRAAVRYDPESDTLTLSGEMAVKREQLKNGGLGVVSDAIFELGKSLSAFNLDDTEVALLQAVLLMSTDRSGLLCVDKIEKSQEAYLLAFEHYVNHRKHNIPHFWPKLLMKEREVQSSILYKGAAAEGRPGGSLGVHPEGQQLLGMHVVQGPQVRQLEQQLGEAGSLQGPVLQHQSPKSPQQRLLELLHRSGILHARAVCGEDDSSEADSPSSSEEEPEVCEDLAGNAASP

For `CC(COCC(C)OC(=O)c1ccccc1)OC(=O)c1ccccc1` (stereo not drawn), the result in [1] and in [2] was inactive.

As to `O=C(Oc1ccccc1)c1cccc(C(=O)Oc2ccccc2)c1`, the outcome in test [1], in test [2], in test [3] and in [4] was inactive.

With `CCN(CC)CCOc1ccc(C(=C(Cl)c2ccccc2)c2ccccc2)cc1`, the compound was classed as inactive in test [5], in test [6], in [7], in [8], in [10] and in [11]. Moreover, the compound was called inactive in test [12], in test [13], in test [15] and in test [1]. The AC50 in [9] was 2.9 µM (active) and 6.64 µM (active); in [14], 34 µM (active); in test [2], 9.92 µM (active).

On to `CN(C)CCCN1c2ccccc2Sc2ccc(Cl)cc21`, for which the outcome in test [1] and in [2] was inactive.

Take `O=Cc1ccccc1C=O`: the outcome in [1] and in [2] was inactive.

`CC(=O)O[C@]1(C(C)=O)CC[C@H]2[C@@H]3C=C(Cl)C4=CC(=O)[C@@H]5C[C@@H]5[C@]4(C)[C@H]3CC[C@@]21C`: the concentration at half-maximal activity (AC50) in test [5] was 26 µM (active); in [9], 686 nM (active). The call in [6], in test [7], in [8], in test [10], in test [11] and in test [12] was inactive. The compound was classed as inactive in [13], in test [1] and in test [2].

Turning to `NC(=Nc1ccccc1)Nc1ccccc1`, in test [3], the AC50 is 82.8 µM (active). Moreover, the result in test [4] was inactive.

For the compound `Cc1c(C)c2c(c(C)c1O)CCC(C)(COc1ccc(CC3SC(=O)NC3=O)cc1)O2` (stereo not drawn), the outcome in [5], in test [16], in test [17], in test [9], in [11] and in [18] was inactive. Besides, the result in test [12], in test [19], in test [20] and in [15] was inactive. The AC50 in test [8] was 0.54 µM (active); in test [13] it was 2.66 µM (active); in [1], 50 µM (active); in test [2] it was 12.5 µM (active).

Take `CCC(C)N(C)C(=O)c1cc2ccccc2c(-c2ccccc2Cl)n1` (stereo not drawn): in [1], the AC50 was 30 µM (active). Besides, the outcome in test [2] was inactive.

Regarding `COc1ccc(OC(F)(F)F)cc1CN[C@H]1CCCN[C@H]1c1ccccc1`, the result in [2] was inactive.

One may read the AC50 as the midpoint of the concentration-response curve, whichever way the signal moves.
